According to PubChem BioAssay (NCI):
This is part of a sample that, as a whole, favours compounds with a hit. Of some 83,000 tested, about 20% had one in any assay.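 Compound tested at a single concentration for 48 hours in 96-well plates; a percent growth value below 10 was scored as active.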 Calls of active or inactive are those of the source.

Legend:
Assay in all cases: NCI-60 one-dose screen, 48 h (100 = growth as untreated, 0 = no growth, -100 = all killed)
[1] = system: SK-MEL-2 melanoma; settings: 10 µM unless noted
[2] = system: EKVX NSCLC; settings: 10 µM
[3] = system: SN12C renal; settings: 10 µM unless noted
[4] = system: UO-31 renal; settings: 10 µM unless noted
[5] = system: TK-10 renal; settings: 10 µM unless noted
[6] = system: ACHN renal; settings: 10 µM unless noted
[7] = system: CAKI-1 renal; settings: 10 µM unless noted
[8] = system: A498 renal; settings: 10 µM unless noted
[9] = system: CCRF-CEM leukemia; settings: 10 µM
[10] = system: MOLT-4 leukemia; settings: 10 µM unless noted

Measured: growth

CC(=O)NNC(=O)c1sc(NC(C)=O)nc1C
inactive: [1] 35.3% | [2] 115% | [3] 99.4% | [4] 89.1% | [5] 95.2% | [6] 106% | [7] 115% | [8] 100% | [9] 88.1% | [10] 94.1%

CCCCCCCCCCCCCCCC[n+]1cccc(C#N)c1
inactive: [1] 97.7% | [2] 98% | [3] 96.9% | [4] 67.6% | [5] 69.3% | [6] 39.2% | [7] 73% | [8] 86.6%
active: [9] -26% | [10] -13.3%

N=C(N)c1ccc(-c2ccc(-c3ccc(F)cc3)s2)cc1
active: [1] -62.1% | [2] -91.4% | [3] -71.2% | [4] -88.4% | [5] -79.9% | [6] -91.8% | [7] -95.1% | [8] -87.8% | [9] -62% | [10] -58.8%

COC(=O)c1ccc2[nH]c(O)c(C(=Nc3ccc(N(C)C(=O)CN4CCN(C)CC4)cc3)c3ccc4c(c3)OCO4)c2c1
inactive: [2] 37.3% | [3] 10.9% | [4] 14.7%
active: [1] -36.7% | [5] -9.95% | [6] 8.02% | [7] 4.52% | [8] -19.1% | [9] 4.01% | [10] 0.682%

O=C(Nc1ccc(Cl)cn1)C1(c2ccccc2)CCCCC1
inactive: [1] 116% | [2] 96% | [3] 106% | [4] 181% | [5] 126% | [6] 112% | [7] 120% | [8] 141% | [9] 14.1% | [10] 63.3%

O=C(Cc1ccccc1[N+](=O)[O-])c1ccc2c(c1)OCO2
inactive: [1] 99.4% | [2] 97.5% | [3] 96% | [4] 80.1% | [5] 91.6% | [6] 103% | [7] 97.8% | [8] 77.9% | [9] 76.3% | [10] 86.6%

CC1(C)C(O)NC(Cl)=C(C#N)C1(C#N)C#N (stereo not given)
inactive: [1] 97.6% | [2] 102% | [3] 127% | [4] 81.3% | [5] 143% | [6] 127% | [7] 177% | [8] 103% | [9] 78.8% | [10] 103%

COC1NC(Cl)=C(C#N)C(C#N)(C#N)C1(C)C (stereo not given)
inactive: [1] 99.1% | [2] 86.4% | [3] 104% | [4] 85.5% | [5] 113% | [6] 105% | [7] 104% | [8] 110% | [9] 109% | [10] 89.2%

CN1CCN(Cc2ccc(NC(=O)c3ccc(C#Cc4c(N)ncc5ccc(F)cc45)cc3)cc2C(F)(F)F)CC1
active: [1] -40.3% | [2] -59.1% | [3] -71.3% | [4] -56.8% | [5] -42.2% | [6] -92.6% | [9] -40.2% | [10] -55.2%
inactive: [7] 42.7% | [8] 77.9%

NC(N)=Nc1ccc(/C=C2\C=Cc3ccccc32)cc1
inactive: [1] 85.6% | [2] 75.7% | [3] 79.3% | [4] 49.1% | [5] 78.1% | [6] 67.8% | [7] 64.2% | [8] 47.7% | [9] 49.4% | [10] 37.2%

COc1ccc2cnc(N)c(C#Cc3cc(C(=O)Nc4ccc(CN5CCN(C)CC5)c(C(F)(F)F)c4)cnc3C)c2c1
inactive: [1] 56.8% | [2] 71.8% | [3] 50% | [5] 27.4% | [7] 33.9% | [8] 37.5% | [9] 18.7% | [10] 23.7%
active: [4] -71.8% | [6] -43.2%

Cc1cc(CSc2ccc(Cl)cc2)ccc1N
active: [9] 3.59%
inactive: [1] 99.7% | [2] 85.8% | [3] 42% | [4] 29.4% | [5] 101% | [6] 102% | [7] 95.1% | [8] 99.7% | [10] 49.7%

CCOC(=O)C1=C(c2ccccc2)NC(=O)NC1CN1C(=O)c2ccccc2C1=O (stereo not given)
inactive: [1] 101% | [2] 130% | [3] 107% | [4] 102% | [5] 111% | [6] 111% | [7] 105% | [8] 118% | [9] 54.4%
active: [10] 2.02%

COc1ccc2sc(-n3nc4nc5n(c(=O)c4c3N)-c3ccccc3Sc3ccccc3-5)nc2c1
inactive: [1] 81.5% | [2] 42.1% | [3] 76.7% | [4] 31.8% | [5] 102% | [6] 72.3% | [7] 57.7% | [8] 117% | [9] 68.1% | [10] 49.4%
